Results reported in PubChem BioAssay AID2685 (National Center for Advancing Translational Sciences (NCATS), 2010).
Among all 320,000 compounds or so, about 2,100 (0.66%) were called active. Roughly 53% stayed inconclusive and do not appear here. Calls follow the shape of the dose curve; as a rule, active = well fitted inhibition curve with a large enough effect in the signal ratio, with a control signal flat (not every such curve was filed as active); inconclusive = small, poorly fitted or top-dose-only effect, or effect the other way, or a change in a side signal; inactive = flat fitted curve, though single readings scatter; the % refers to the signal ratio. Shown is part of a subset that was picked to be rich in actives.

Assay: qHTS Assay for Lipid Storage Modulators in Drosophila S3 Cells;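 as to cell number change: cells counted by Cell Tracker Red CMTPX staining in the red channel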
Conditions: BODIPY lipid droplet fluorescence, 18-24 h, cells fed with added oleic acid; cell number change: measured here: cell count max response; series mostly up to 46.1 µM
How it was run: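 Drosophila S3 cells got compounds at several concentrations plus oleic acid (400 uM solution). Laser-scanning cytometry with 488 nm excitation read lipid droplets at 500-530 nm and cells at 575-640 nm. Percent activity was relative to 20 uM Triacsin C.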
Potency is read from the fitted curve at half-maximal effect.

Row | SMILES | Potency | cell number change [%]
1 | Cc1nc(C(C)NC(=O)CCc2nnc(-c3ccsc3)o2)cs1 (stereo not drawn) | inactive | -5.47
2 | COCCNCC(=O)C12CC3CC(CC(C3)C1)C2 | 16.4 µM (active) | -15
3 | COc1ccc(CCNc2ncnc3sc(C)cc23)cc1OC | 4.11 µM (active) | -27
4 | CCc1ccc(NC(=O)NCC2CCN(Cc3cccc(Cl)c3)CC2)cc1 | inactive | -23.4
5 | CCOc1ccc(/C=N/n2nnnc2N)cc1O | inactive | 23.4
6 | Cc1cccc(NC(=O)Cn2c(=O)n(CCC(=O)NC3CCCC3)c(=O)c3ccccc32)c1 | inactive | 
7 | CSc1nnc(-c2ccccc2)n1N | inactive | 9.66
8 | O=C1Nc2ccc(Cl)cc2C(C#CC2CC2)(C(F)(F)F)O1 (stereo not drawn) | 9.2 µM (active) | -25.6
9 | COc1cc(NC(=O)CCc2nnc3ccc(N4CCN(C)CC4)nn23)cc(OC)c1 | inactive | -14.7
10 | O=C(O)CN1CCCC1=Nc1ccccc1 | inactive | 7.34
11 | O=C(COC(=O)c1cc(Cl)ccc1Cl)NCCN1C(=O)CSC1=O | inactive | -6.51
12 | CCOC(=O)C1CCN(CC(=O)Nc2c(C(=O)OC)n(C)c3cccc(C)c23)CC1 | inactive | -3.82
13 | O=C1CC2(CCN(C(=O)c3ccc(Br)cc3)CC2)Oc2ccccc21 | inactive | -15.2
14 | COc1ccc(OCCC(=O)OCC(=O)Nc2ccc(S(=O)(=O)N3CCOCC3)cc2)cc1 | inactive | -18.9
15 | c1ccc2c(N3CCCCC3)nnc(N3CCCCC3)c2c1 | 23.1 µM (active) | 9
16 | CC(C(=O)N1CCc2ccccc21)N1CCN(Cc2ccc(Cl)cc2)CC1 (stereo not drawn) | inactive | -3.17
17 | COc1ccccc1/C=C/C(=O)OCC(=O)c1cc(C)n(C)c1C | 1.3 µM (active) | -22.1
18 | O=C(/C=C\c1ccc(-c2cccc([N+](=O)[O-])c2)o1)N1CCOCC1 | inactive | 1.96
19 | COc1ccccc1-n1c(SCC(=O)N2CCOCC2)nc(O)cc1=O | inactive | -21.1
20 | Cc1cc(NC(=O)CN2C(=O)NC3(CCC(C)CC3)C2=O)no1 (stereo not drawn) | inactive | 5.62
21 | O=[N+]([O-])c1ccc(-c2ccc(/C=N/Nc3nc(N4CCCCC4)nc(N4CCCCC4)n3)o2)cc1 | 5.17 µM (active) | 17
22 | COc1ccc2c(c1)c(CC(=O)Nc1cccc(S(N)(=O)=O)c1)c(C)n2C(=O)c1ccc(Cl)cc1 | inactive | -13.5
23 | CCOc1ccccc1N=C1SC(CC(=O)Nc2ccc(OC)cc2OC)C(=O)N1CCC1=CCCCC1 (stereo not drawn) | 25.9 µM (active) | -18.8
24 | Cc1sc2ncnc(NCc3ccccc3)c2c1C | inactive | 

Row | SMILES | Potency | cell number change [%]
25 | O=C(OCc1ccc(F)cc1)c1cc(=O)c2ccccc2o1 | inactive | 11.3
26 | O=C(Nc1ccc2c(c1)OCO2)C1CC(c2ccccc2O)=NO1 (stereo not drawn) | inactive | 19.9
27 | Cc1noc(C)c1COc1ccc(C(=O)NCC2CCCO2)cc1 (stereo not drawn) | inactive | -13.5
28 | CC1CN(S(=O)(=O)c2cccc(C(=O)Nc3ccccc3N3CCOCC3)c2)CC(C)O1 (stereo not drawn) | inactive | -20.3
29 | CC(=O)Nc1cccc(C(=O)NC2CCCc3c2cnn3-c2ccc(C(C)(C)C)cc2)c1 (stereo not drawn) | inactive | -22.8
30 | CC(NC(=O)c1ccc(S(=O)(=O)Nc2ccccc2)cc1)c1ccc(S(N)(=O)=O)cc1 (stereo not drawn) | inactive | 2.41
31 | COc1ccccc1/C=C/c1onc(C)c1S(=O)(=O)N1CCC(C(=O)NC2CCCCCC2)CC1 | inactive | -0.659
32 | O=C1CC(c2ccco2)CC(O)=C1C=Nc1cc(Cl)cc(Cl)c1 (stereo not drawn) | 25.9 µM (active) | 13.6
33 | Cc1onc(C(=O)N2CCN(C(c3ccccc3)c3ccccc3)CC2)c1[N+](=O)[O-] | inactive | 3.65
34 | Cc1nc2c(-c3ccccc3)cnn2c(N2CCOCC2)c1C | 2.91 µM (active) | -16.7
35 | O=C(Cn1[nH]c(=O)c2ccccc2c1=O)Nc1cccnc1 | inactive | 7.37
36 | C=CCN(C(=O)c1csnn1)C(C(=O)NC1CCCC1)c1ccc(Cl)cc1 (stereo not drawn) | inactive | -41
37 | COc1ccc(C(NC(=O)C(C)(C)C)NC(=O)C(C)(C)C)cc1 | inactive | -2.15
38 | N=c1n(CCN2CCCCC2)c2ccccc2n1CC(O)c1ccco1 (stereo not drawn) | inactive | 15.8
39 | Cc1ccc(NS(=O)(=O)c2ccc(Cl)s2)cc1S(=O)(=O)N(C)C | inactive | 9.65
40 | COC1=C/C(=C/c2c(N)n3nc(CC(=O)N4CCCCC4)sc3nc2=O)C=CC1=O | 14.6 µM (active) | -9.68
41 | CCN(CC)c1ccc(/C=C(/C#N)C(=O)NCc2ccccc2)o1 | 2.06 µM (active) | -20.4
42 | Cc1ccc(Sc2ncccc2[N+](=O)[O-])cc1 | inactive | -12.8
43 | COc1cc2c(cc1OC)C(c1ccccc1)N(C(=O)c1cccc(S(C)(=O)=O)c1)CC2 (stereo not drawn) | inactive | 14.6
44 | Cn1c(=O)oc2cc(S(=O)(=O)N3CCCCC3)ccc21 | inactive | 4.27
45 | CCOc1ccc(-n2ccnc(SCC(=O)NC3CCCC3)c2=O)cc1 | inactive | 
46 | O=C(CSc1ccc(F)cc1)N1CCOCC1 | inactive | 7.13
47 | Cc1nnc(SCCN2C(=O)c3ccccc3C2=O)[nH]c1=O | inactive | -14.8
48 | COc1ccc(OC(=O)/C=C/c2ccc([N+](=O)[O-])cc2)cc1 | inactive | 3.89

Row | SMILES | Potency | cell number change [%]
49 | COc1ccc(NC(=O)c2ccc3c(=O)n(CC4CCCO4)c(=S)[nH]c3c2)c(OC)c1 (stereo not drawn) | inactive | 0.833
50 | CCC(CC)NC(=O)C1CC(=O)N(CCc2ccc(F)cc2)C1 (stereo not drawn) | inactive | 
51 | COc1ccc(CC(=O)NNC(=O)c2ccco2)cc1OC | inactive | -12.7
52 | Cc1cc(Cl)c2oc(C(=O)N(C)CCc3cnn(C)c3)c(C)c2c1 | inactive | -0.298
53 | Cc1ccc(-n2c(SCC(=O)NNC(=S)Nc3ccccc3)nc3ccccc3c2=O)cc1 | inactive | 9.73
54 | Oc1ccccc1Oc1ncc(Br)c(Cl)n1 | inactive | 10.9
55 | Cc1ccsc1C=Nc1ccc(O)cc1 | inactive | -20.6
56 | CN(C(=O)C1CCOC1)c1nnc(-c2ccncc2)s1 (stereo not drawn) | inactive | 
57 | COc1cc(Cl)nn(-c2ccccc2)c1=O | inactive | 0.264
58 | Cc1onc(-c2ccccc2)c1C(=O)N/N=C/c1ccc(Br)cc1 | inactive | 8.96
59 | O=C1/C(=C/c2ccco2)CCC1C1CCCC1 (stereo not drawn) | inactive | -18.8
60 | Cc1coc2c(C)c3oc(=O)c(CCC(=O)NCCC(=O)O)c(C)c3cc12 | inactive | 7.91
61 | Cc1cc(C)c2[nH]c3nc(SCC(=O)O)nnc3c2c1 | inactive | 15.4
62 | O=C(O)/C=C/C(=O)NCc1ccccn1 | inactive | -7.29
63 | O=C(O)CN1C(=O)C(=O)N(Cc2ccccc2F)C1=O | inactive | 9.39
64 | COc1ccc(C(C)=O)cc1CN1C(=O)NC2(CCCCCCC2)C1=O | inactive | 6.34
65 | COc1cc(NC(=O)c2ccc3nsnc3c2)cc(OC)c1OC | inactive | 3.44
66 | O=C(NCC1OCCCN1S(=O)(=O)c1cc(F)ccc1F)C(=O)NC1CCCCCC1 (stereo not drawn) | 4.61 µM (active) | 3.2
67 | O=c1cc2c(n[nH]1)-c1ccccc1CC2 | inactive | 1.15
68 | COc1ccc(C(=O)Nc2ccc(NC(C)=O)cc2)cc1S(=O)(=O)N1CCCCC1C (stereo not drawn) | inactive | -5.58
69 | COc1ccc(-n2c(SCC(=O)NCC3CCCO3)nc3c([nH]c4ccccc43)c2=O)cc1OC (stereo not drawn) | inactive | -13.6
70 | O=C(CCN1CCCCC1)Nc1cccc(Cl)c1 | 25.9 µM (active) | -28.1
71 | CCCn1c(=N)n(CC(O)c2ccco2)c2ccccc21 (stereo not drawn) | inactive | 16.8
72 | O=S(=O)(c1ccccc1)c1nc(-c2ccccc2)oc1N1CCCC1 | inactive | 

Row | SMILES | Potency | cell number change [%]
73 | CCOC(=O)c1ccc(NC(=O)Cn2c(=O)oc3ccccc32)cc1 | inactive | 2.64
74 | CCOC(=O)C1CCCN(CCC(=O)Nc2ccc(Br)c(C)c2)C1 (stereo not drawn) | 18.4 µM (active) | 4.56
75 | O=C(Nc1c2c(nn1-c1ccccc1)CS(=O)C2)c1ccc2c(c1)OCO2 (stereo not drawn) | inactive | 12.2
76 | CCc1ccc(-c2ccc(SCc3ccccn3)nn2)cc1 | inactive | -1.78
77 | COc1ccccc1C(=O)Nc1ccc2[nH]ncc2c1 | inactive | 0.824
78 | Cc1cc(-n2cnnn2)cc(C)c1S(=O)(=O)NCCOc1ccccc1 | inactive | -19.8
79 | COc1ccc(/C=C/C(=O)N2CCNC(=O)C2)c(OC)c1 | inactive | 
80 | CN(C)CCCNS(=O)(=O)c1ccc(N2CCN(Cc3ccc4c(c3)OCO4)CC2)c([N+](=O)[O-])c1 | inactive | -3.81
81 | O=C(NCc1ccc2c(c1)OCO2)c1nc(S(=O)(=O)Cc2ccccc2)ncc1Cl | inactive | 
82 | Cc1ccc(Cl)cc1N(CC(=O)NC1CCCC1)C(=O)c1csnn1 | 0.82 µM (active) | 11.3
83 | CCC(C(=O)NC1CCCC1)N(Cc1ccccc1Cl)C(=O)c1snc(C(N)=O)c1N (stereo not drawn) | 0.58 µM (active) | -3.04
84 | CC(=O)NC(C)C(=O)OCc1ccc(Cl)cc1Cl (stereo not drawn) | inactive | 
85 | O=C1Nc2c(c(=O)[nH]c(=O)n2-c2ccccc2F)C(C(F)(F)F)(C(F)(F)F)N1 | inactive | 12.5
86 | CCOC(=O)c1sc(=NC(=O)c2ccc(OC)c(OC)c2)n(C)c1C | inactive | 0.273
87 | N#Cc1ccccc1S(=O)(=O)N1CCN(C(=O)CN2CCCSc3ccccc32)CC1 | 2.06 µM (active) | -12.9
88 | CC(=O)Nc1cccc(NC(=O)C(C)N2c3cccc4cccc(c34)S2(=O)=O)c1 (stereo not drawn) | inactive | 20.8
89 | CCCCOC(=O)Nc1nnc(COc2ccccc2)s1 | inactive | -19.4
90 | COc1ccc(CNC(=O)Cc2cccs2)cc1OC | inactive | 15.3
91 | Cc1cc(C)cc(NC(=O)COc2coc(CN3CCc4ccccc4C3)cc2=O)c1 | inactive | -22.1
92 | COc1ccccc1CNC(=O)C1CCN(S(=O)(=O)c2ccc(N3CCCC3=O)cc2)CC1 | inactive | 16.5
93 | COc1ccc(Cl)cc1NS(=O)(=O)c1cccc(C(=O)NCC2(N(C)C)CCCCC2)c1 | 32.6 µM (active) | -25.5
94 | c1ccc(Cc2nnc3sc(-c4ccccn4)nn23)cc1 | inactive | 
